Source: PubChem BioAssay (NCATS)
Results filed as inconclusive are left out. A call without a number means that no potency is given here. Values without a mark were called inactive. Active and inactive are the calls of the source. The call rests on the fitted dose curve; in most records, active means well fitted cell-killing curve with a large enough effect; inconclusive means small, poorly fitted or top-dose-only effect, or effect the other way; inactive means no such curve, though single readings can be large or run the other way.
Potency means the concentration at half of the fitted maximal effect.

Assay: Viability qHTS for spleen associated tyrosine kinase inhibitor (SYKi) naive MV4-11 cells (AID 1963823); further: nearly all actives have a fitted effect of over 40% in size
Details: MV4-11 AML viability, CellTiter-Glo luminescence, 72 h; series mostly up to 45 µM
How it was run: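 Luminescence from CellTiter-Glo, developed 10 min at room temperature, gave viability of MV4-11 cells never exposed to SYK inhibitor. Cells (500/well) had been incubated with compounds for 72 hr under standard culture conditions.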
In the case of `CCC(=O)O[C@H]1C(C)(C)[C@H]([C@@H](O)C(=O)OC)[C@]2(C)C(=O)[C@@]1(O)[C@H]1O[C@]13C1CC(=O)O[C@@H](c4ccoc4)[C@]1(C)CCC32` (stereo partly drawn), the Potency is reported as “inactive”. For `COc1cccc2cc3c(c(O[C@@H]4O[C@H](CO[C@@H]5O[C@H](CO)[C@@H](O)[C@H](O)[C@H]5O)[C@@H](O)[C@H](O)[C@H]4O)c12)C(C)OC3=O` (stereo partly drawn), the Potency was “inactive”. With `COc1ccc(N2CCN(CCCNC(=O)Cn3c(=O)c4cccn4c4c(C)ccnc43)CC2)cc1` the Potency was “inactive”. In the case of `CN1C2CCC1CC(OC(=O)[C@H](CO)c1ccccc1)C2` (stereo partly drawn), the Potency is reported as 0.651 µM (active). In the case of `O=C(O)C[C@@H](NC(=O)c1cc(-c2ccc(-c3ccncc3)cc2)cs1)c1ccccc1`, the Potency is reported as “inactive”. With `CC(NC(=O)Cc1cc(F)cc(F)c1)C(=O)NC1C(=O)N(C)c2ccccc2-c2ccccc21` (stereo not drawn) the Potency was 5.17 µM (active). With `COC(=O)C1=CO[C@@H](O[C@@H]2O[C@H](CO)[C@@H](O)[C@H](O)[C@H]2O)[C@H]2[C@@H]1[C@H](O)C[C@]2(C)O` the Potency was “inactive”. For `CC(=O)SC[C@@H](Cc1ccccc1)C(=O)NCC(=O)OCc1ccccc1`, the Potency was “inactive”. For `COc1cc(/C=C/C(=O)OC2CC(C)=C(C(=O)O)/C2=C/CO[C@@H]2O[C@H](CO)[C@@H](O)[C@H](O)[C@H]2O)ccc1O` (stereo partly drawn), the Potency was “inactive”. `CC1(C)CC[C@]2(C(=O)O[C@@H]3O[C@H](CO)[C@@H](O)[C@H](O)[C@H]3O)CC[C@]3(C)C(=CCC4[C@@]5(C)CC[C@H](O[C@@H]6O[C@H](C(=O)O)[C@@H](O[C@@H]7O[C@H](CO)[C@@H](O)[C@H](O)[C@H]7O)[C@H](O)[C@H]6O[C@@H]6O[C@H](CO)[C@@H](O)[C@H](O)[C@H]6O)C(C)(C)C5CC[C@]43C)C2C1` (stereo partly drawn) showed a viability (% of control) of 93% [at 9.25 µM]. With `CC(C)(O)C1CCC(C)(C2CCC3(C)C4CCC5C(C)(C(=O)OC6OC(CO)C(O)C(O)C6O)C(O)CC(O)C56CC46CCC23C)O1` (stereo not drawn) the Potency was “inactive”. With `CC1(C(=O)O)CCCC2(C)C3CCC4CC3(CCC12)CC4=O` (stereo not drawn) the Potency was 13 µM (active). With `CCOc1cccc2c1OC(c1ccc(F)cc1)C([N+](=O)[O-])=C2` (stereo not drawn) the Potency was 1.16 µM (active). For `C=CC(C)(O)CC/C=C(/C)C(=O)OC1C(OC2OCC(OC3OC(CO)C(O)C(O)C3O)C(OC3OCC(O)C(OC4OC(C)C(O)C(O)C4O)C3O)C2O)COC(OC(=O)C23CCC(C)(C)CC2C2=CCC4C5(C)CCC(OC6OC(CO)C(OC7OC(CO)C(O)C(OC8OCC(O)C(O)C8O)C7O)C(O)C6O)C(C)(C)C5CCC4(C)C2(C)CC3O)C1O` (stereo not drawn), the viability (% of control) was 68.9% [at 4.97 µM]. In the case of `Cn1cc(Nc2cnccc2C(=O)O)c2cccnc21`, the Potency is reported as “inactive”. For `CC1=C[C@H]2[C@@H](CC1=O)[C@H](C)C[C@H](O)[C@H]2C(C)C`, the Potency was “inactive”. With `CC12CCC(OC3OC(CO)C(O)C(OC4OC(CO)C(O)C(O)C4O)C3O)CC1=CCC1C2CCC2(C)/C(=C3/COC(=O)C3)CCC12O` (stereo not drawn) the Potency was “inactive”. In the case of `CC1(C)OC(=O)CC(O)C2(C)C1CC(=O)C1(C)C2C(O)CC2(C)C(c3ccoc3)OC(=O)C3OC321` (stereo not drawn), the Potency is reported as “inactive”. For `CC(C)C1NC(=O)C(CC2(O)c3ccccc3N3C(=O)C(Cc4ccccc4)NC32)NC1=O` (stereo not drawn), the Potency was “inactive”. For `CC[C@H]1OC(=O)[C@H](C)[C@@H](O[C@H]2C[C@@](C)(OC)[C@@H](O)[C@H](C)O2)C(C)[C@@H](O[C@@H]2O[C@H](C)C[C@H](N(C)C)[C@H]2O)[C@](C)(O)C[C@@H](C)CN(C)[C@H](C)[C@@H](O)[C@]1(C)O` (stereo partly drawn), the Potency was “inactive”. In the case of `CCn1c(-c2nonc2N)nc2c(C#CCO)ncc(OCCCN)c21`, the Potency is reported as 0.58 µM (active). With `CC(C)C(NC(=O)c1ccc2ccccc2n1)C(=O)NC(CC(=O)O)C(=O)COc1c(F)cccc1F` (stereo not drawn) the Potency was “inactive”. With `CC(=O)OC1C(O)/C(C)=C\C2C(OC(=O)c3ccccc3)C(C)CC2(OC(C)=O)C(OC(C)=O)C(C)/C=C/C(C)(C)C1OC(C)=O` (stereo not drawn) the Potency was “inactive”. In the case of `O=C1c2ccccc2C(=O)c2c1ccc(O)c2O`, the Potency is reported as 9.44 µM (active). In the case of `CC12CCC3c4ccc(O)cc4CCC3C1CCC2OC1OC(C(=O)O)C(O)C(O)C1O` (stereo not drawn), the Potency is reported as “inactive”. In the case of `O=C(O)CCc1ccc(NCc2cccc3c2CCCN3CCOc2ccccc2)cc1F`, the Potency is reported as “inactive”. With `Cc1ccc(Cl)cc1N(CC(=O)Nc1c(F)cccc1F)S(C)(=O)=O` the Potency was 5.17 µM (active). In the case of `CC12CCC(OC3OC(CO)C(O)C(OC4OC(CO)C(O)C(O)C4O)C3O)CC1CCC1C2CCC2(C)/C(=C3/COC(=O)C3)CCC12O` (stereo not drawn), the Potency is reported as “inactive”.
